In the supplement of paper PMC6331611:
± gives the standard deviation of the averaged measurements. Over roughly 1,600 compounds, “normalized growth (OD600, IQM-normalized) in LPM” has its median near 1; the lowest 2% begin near 0.014. Shown is part of a subset that was picked to be rich in the lowest values.

What follows are molecules tested on Salmonella enterica serovar Typhimurium SL1344 (assay: normalized growth (OD600, IQM-normalized) in LPM (fraction of plate interquartile mean); higher = more bacterial growth (less inhibition)). Conditions: LPM pH 5.8; 10 µM; 16 h.

Compound	normalized growth
CC(=O)NC(Cc1ccccc1)C(=O)O (centres undefined)	0.957 ± 0.064
CCOC(=O)OC(C)OC1=C(C(=O)Nc2ccccn2)N(C)S(=O)(=O)c2ccccc21 (centres undefined)	1.04 ± 0.05
CCC(=O)OCC(=O)[C@@]1(OC(=O)CC)[C@@H](C)C[C@H]2[C@@H]3CCC4=CC(=O)C=C[C@]4(C)[C@@]3(F)[C@@H](O)C[C@@]21C	1.06 ± 0.047
CCCCCCCCCC(=O)N[C@@H](Cc1c[nH]c2ccccc12)C(=O)N[C@@H](CC(N)=O)C(=O)N[C@@H](CC(=O)O)C(=O)N[C@@H]1C(=O)NCC(=O)N[C@@H](CCCN)C(=O)N[C@@H](CC(=O)O)C(=O)N[C@H](C)C(=O)N[C@@H](CC(=O)O)C(=O)NCC(=O)N[C@H](CO)C(=O)N[C@@H]([C@H](C)CC(=O)O)C(=O)N[C@@H](CC(=O)c2ccccc2N)C(=O)O[C@@H]1C [DAPTOMYCIN (5 millimolar/DMSO)]	1.02 ± 0.057
C=CC1=C(C(=O)O)N2C(=O)[C@@H](NC(=O)/C(=N\O)c3csc(N)n3)[C@H]2SC1	0.0112 ± 0.00049
CC(=O)N(c1onc(C)c1C)S(=O)(=O)c1ccc(N)cc1	1.08 ± 0.046
CC1=CC(=O)NS(=O)(=O)O1	0.928 ± 0.054
CO[C@H]1C[C@H](O[C@H]2[C@H](C)O[C@@H](O[C@@H]3/C(C)=C/C[C@@H]4C[C@@H](C[C@]5(C=C[C@H](C)[C@@H](C6CCCCC6)O5)O4)OC(=O)[C@@H]4C=C(C)[C@@H](O)[C@H]5OC/C(=C\C=C\[C@@H]3C)[C@]54O)C[C@@H]2OC)O[C@@H](C)[C@@H]1O	0.776 ± 0.03
CC=CC1=C(C(=O)O)N2C(=O)[C@@H](NC(=O)[C@H](N)c3ccc(O)cc3)[C@H]2SC1	1.04 ± 0.032
CNCC[C@H](Oc1cccc2ccccc12)c1cccs1	1.05 ± 0.046
Cc1cc(C2CCCCC2)n(O)c(=O)c1	0.183 ± 0.014
CCn1cc(C(=O)O)c(=O)c2cc(F)c(N3CCNCC3)cc21	0.0247 ± 0.0053
C[C@H]1COc2c(C3(N)CC3)c(F)cc3c(=O)c(C(=O)O)cn1c23	0.008373 ± 7.5e-05
O=C(O)P(=O)(O)O	0.953 ± 0.027
COc1cc(/C=C/C(=O)N2CCCCCCC2)cc(OC)c1OC	0.961 ± 0.025
CCN(CC)CCNC(=O)COc1ccc(OC)cc1	0.869 ± 0.0096
N[C@@H](Cc1ccc(O)cc1)C(=O)O	0.979 ± 0.02
O=C(O)C1=C(CSc2nnnn2CS(=O)(=O)O)CS[C@@H]2[C@H](NC(=O)[C@H](O)c3ccccc3)C(=O)N12	1.01 ± 0.024
CC(=O)OCC[N+](C)(C)C	1.05 ± 0.023
CN1CCN(c2cc3c(cc2F)c(=O)c(C(=O)O)cn3-c2ccc(F)cc2)CC1	0.0108 ± 0.00018
CO/N=C1\CN(c2nc3c(cc2F)c(=O)c(C(=O)O)cn3C2CC2)CC1CN (centres undefined)	0.0206 ± 0.00035
CN(Cc1cnc2nc(N)nc(N)c2n1)c1ccc(C(=O)NC(CCC(=O)O)C(=O)O)cc1 (racemic)	0.665 ± 0.054
CC(C)(O)c1ccccc1CC[C@@H](SCC1(CC(=O)O)CC1)c1cccc(/C=C/c2ccc3ccc(Cl)cc3n2)c1	1 ± 0.023
CC(C)CCCC(C)N (centres undefined)	1.05 ± 0.09
C=CCCCCCCCCC(=O)[O-].C=CCCCCCCCCC(=O)[O-].[Zn+2]	1.15 ± 0.041

Compound	normalized growth
CS(=O)(=O)c1ccc(C2=C(c3ccccc3)C(=O)OC2)cc1	1.07 ± 0.11
CCCCC(O)c1ccccc1 (centres undefined)	0.984 ± 0.032
CCn1cc(C(=O)O)c(=O)c2cc(F)c(N3CCN(C)CC3)cc21	0.0116 ± 0.00051
CC1COc2c(N3CCN(C)CC3)c(F)cc3c(=O)c(C(=O)O)cn1c23 (centres undefined)	0.0109 ± 0.00084
OC[C@H]1O[C@@H](O[C@H]2[C@H](O)[C@@H](O)C(O)O[C@@H]2CO)[C@H](O)[C@@H](O)[C@H]1O (some centres undefined)	1.14 ± 0.057
CC1CCc2c(N3CCC(O)CC3)c(F)cc3c(=O)c(C(=O)O)cn1c23 (centres undefined)	0.0179 ± 0.013
CO/N=C(\C(=O)N[C@@H]1C(=O)N2C(C(=O)O)=C(COC(C)=O)CS[C@H]12)c1csc(N)n1	0.0479 ± 0.0089
CNC(=C[N+](=O)[O-])NCCSCc1csc(CN(C)C)n1	1.15 ± 0.28
CCCCCNC(=N)N/N=C/c1c[nH]c2ccc(OC)cc12	1.09 ± 0.12
CCOC(=O)CCC(=O)O[C@H]1[C@H](O[C@@H]2[C@@H](C)[C@H](O[C@H]3C[C@@](C)(OC)[C@@H](O)[C@H](C)O3)[C@@H](C)C(=O)O[C@H](CC)[C@@](C)(O)[C@H](O)[C@@H](C)C(=O)[C@H](C)C[C@@]2(C)O)O[C@H](C)C[C@@H]1N(C)C	1.14 ± 0.045
CC(=O)NCCCS(=O)(=O)O	0.949 ± 0.11
O=C(OC[C@H]1O[C@@H](OC(=O)c2cc(O)c(O)c(OC(=O)c3cc(O)c(O)c(O)c3)c2)[C@H](OC(=O)c2cc(O)c(O)c(OC(=O)c3cc(O)c(O)c(O)c3)c2)[C@@H](OC(=O)c2cc(O)c(O)c(OC(=O)c3cc(O)c(O)c(O)c3)c2)[C@@H]1OC(=O)c1cc(O)c(O)c(OC(=O)c2cc(O)c(O)c(O)c2)c1)c1cc(O)c(O)c(OC(=O)c2cc(O)c(O)c(O)c2)c1	1.08 ± 0.013
O=C(O)C(=O)O.[NH-][C@@H]1CCCC[C@H]1[NH-].[Pt+2]	0.742 ± 0.017
CCn1cc(C(=O)O)c(=O)c2cc(F)c(N3CCNCC3)nc21	0.0514 ± 0.033
CO/N=C(\C(=O)N[C@@H]1C(=O)N2C(C(=O)O)=C(C[N+]3(C)CCCC3)CS[C@H]12)c1csc(N)n1	0.0232 ± 0.0056
CC1CCc2cc(F)cc3c(=O)c(C(=O)O)cn1c23 (centres undefined)	0.0174 ± 0.0072
CN1CC(=O)N2[C@H](c3ccc4c(c3)OCO4)c3[nH]c4ccccc4c3C[C@@H]2C1=O	1.19 ± 0.024
C[C@]12CCC(=O)C=C1[C@@H]1C[C@@H]1[C@H]1[C@@H]3[C@@H]4C[C@@H]4[C@@]4(CCC(=O)O4)[C@@]3(C)CC[C@@H]12	1.07 ± 0.069
CCC[C@@H]1C[C@@H](C(=O)N[C@@H]([C@H]2O[C@H](SC)[C@H](O)[C@@H](O)[C@H]2O)[C@@H](C)O)N(C)C1	1.096 ± 0.0085
C[C@H]1COc2c(N3CCN(C)CC3)c(F)cc3c(=O)c(C(=O)O)cn1c23	0.00833 ± 0.00037
CN1CCN(c2c(F)cc3c(=O)c(C(=O)O)cn4c3c2SCC4)CC1	0.02519 ± 0.00023
O=C(O)c1cn(-c2ccc(F)cc2)c2cc(N3CCNCC3)c(F)cc2c1=O	0.0341 ± 0.0073
CCC(C)(C)C(=O)O[C@H]1C[C@@H](C)C=C2C=C[C@H](C)[C@H](CC[C@@H]3C[C@@H](O)CC(=O)O3)[C@H]21	0.777 ± 0.071
O=C(O)c1cn(C2CC2)c2cc(N3CCNCC3)c(F)cc2c1=O	0.0145 ± 0.0063
